From PubChem BioAssay (Tox21)
Inconclusive results are not listed. Active and inactive are the calls of the source. Calls come from the whole dose curve; as a rule, active = well fitted cell-killing curve with a large enough effect in the repeat runs; inconclusive = weak or mixed curves, or effect the other way; inactive = no such curve, though single readings can be large or run the other way.

test: qHTS assay to identify small molecule antagonists of the progesterone receptor (PR) signaling pathway - cell viability counter screen (AID 1346798); settings: PR-UAS-bla HEK293T viability, CellTiter-Glo luminescence, 16 h; series mostly up to 42.5 µM; activity change, negative = cytotoxicity: at the top concentration; note: nearly all actives have a fitted effect of over 50% in size
Text: National Center for Advancing Translational Sciences [NCATS]
NIH Chemical Genomics Center [NCGC]
U.S. Environmental Protection Agency [EPA]
National Institutes of Environmental Health Sciences [NIEHS]
National Toxicology Program [NTP]
U.S. Food and Drug Administration [FDA]
Progesterone receptor (PR), a nuclear hormone receptor, plays an important role in development, metabolic homeostasis and reproduction. It is activated by the steroid hormone progesterone. Endocrine disrupting chemicals (EDCs) and their interactions with steroid hormone receptors like PR causes disruption of normal endocrine function. To identify the compounds that inhibit PR signaling, a PR-UAS-bla GripTite cell line i.e. PR-UAS-bla HEK293T (Invitrogen, Carlsbad, CA, USA) containing a beta-lactamase reporter gene under the control of an UAS response element was used to screen Tox21 10K compound library. The cytotoxicity of the Tox21 compound library against the PR-bla cell line was tested in parallel by measuring the cell viability using CellTiter-Glo assay in the same wells.
Tox21 Assay Protocol Summary:
PR-UAS-bla HEK293T cells were dispensed at 3,000 cells/4 uL of assay medium containing 2% charcoal stripped FBS per well into black wall/clear-bottom 1536-well plates using a Multidrop Combi (ThermoFisher Scientific, Waltham, MA) dispenser. After the assay plates were incubated at a 37C and 5% CO2 for 4 hr, 23 nL of compounds dissolved in DMSO, positive controls or DMSO only was transferred to the assay plate by a Pintool station (Kalypsys, San Diego, CA), followed by addition of 1 uL of R5020 in assay medium using a Flying Reagent Dispenser (FRD, Aurora Discovery, San Diego, CA). The plates were incubated at 37C and 5% CO2 for 16 hr. Then 1 uL of LiveBLAzer B/G FRET substrate was added using a Flying Reagent Dispenser, the plates were incubated at room temperature for 2 hours, and fluorescence intensity was measured by an Envision plate reader (PerkinElmer, Shelton, CT). For cell viability readout that measures cytotoxicity, 4 uL/well of CellTiter-Glo reagent was added into the assay plates using a FRD. After 30 min incubation at room temperature, the luminescence intensity in the plates was measured using a ViewLux (PerkinElmer) plate reader.
% is set by controls: 0 for no effect and ±100 for the full control effect.

Row | SMILES | activity change, negative = cytotoxicity
1 | CN1CC(=O)NC1=N | 2.43% (inactive)
2 | CCOC(C)(C)C | 9.88% [at 92.4 µM] (inactive)
3 | FC(F)OC(Cl)C(F)(F)F (stereo not given) | -8.69% [at 92.4 µM] (inactive)
4 | Nc1ccccc1S(=O)(=O)O | 8.96% [at 92.4 µM] (inactive)
5 | CC(C)c1cc2c(cc1S(=O)(=O)O)[C@@]1(C)CCC[C@@](C)(C(=O)O)[C@@H]1CC2 | 3.94% (inactive)
6 | O=C(O)CCCl | -29.4% [at 92.4 µM] (inactive)
7 | C[C@H]1C[C@@H](O)CC(C)(C)C1 | 1.68% [at 92.4 µM] (inactive)
8 | NC(=O)c1ccc([N+](=O)[O-])cc1 | 11.5% [at 92.4 µM] (inactive)
9 | CC1(C)C(O)C(C)(C)C1O (stereo not given) | -11.4% [at 92.4 µM] (inactive)
10 | C=COCC1CCC(CO)CC1 (stereo not given) | 4.33% [at 92.4 µM] (inactive)
11 | CCc1ccc(O)c(OC)c1 | -0.353% [at 92.4 µM] (inactive)
12 | N[C@H]1CN(c2c(F)cc3c(=O)c(C(=O)O)cn(C4C[C@H]4F)c3c2Cl)CC12CC2 (stereo not given in full) | 18.3% (inactive)
13 | CO[Si](CCCOCC1CO1)(OC)OC (stereo not given) | -3.46% [at 92.4 µM] (inactive)
14 | C=CCS(=O)(=O)O | 12.7% [at 92.4 µM] (inactive)
15 | COC(=O)c1c(Cl)c(Cl)c(C(=O)OC)c(Cl)c1Cl | 4.77% [at 92.4 µM] (inactive)
16 | CC(C)CCCC(C)N (stereo not given) | -9.16% (inactive)
17 | CCC(=O)OC(C)c1ccccc1 (stereo not given) | 0.768% [at 92.4 µM] (inactive)
18 | CC(C)OC(=O)c1ccccc1 | 8.47% [at 92.4 µM] (inactive)
19 | CCCCC(CC)COC(=O)c1ccccc1O (stereo not given) | 0.919% (inactive)
20 | Cc1[nH]c(=O)c(C#N)cc1-c1ccc2nccn2c1 | -6.11% (inactive)

Row | SMILES | activity change, negative = cytotoxicity
21 | C=C(C)C(=O)OCCCCCCCC(C)C | 11% [at 92.4 µM] (inactive)
22 | ClC(Cl)(Br)Br | 8.69% [at 92.4 µM] (inactive)
23 | CC(=O)N(CC(O)CO)c1c(I)c(C(=O)NCCO)c(I)c(C(=O)NCC(O)CO)c1I (stereo not given) | 13.8% (inactive)
24 | Cn1c(N)c(N=O)c(=O)n(C)c1=O | -8.65% [at 92.4 µM] (inactive)
25 | OC1CCCCC1c1ccccc1 (stereo not given) | -1.5% [at 92.4 µM] (inactive)
26 | CN1CCC(=C2c3ccccc3CC(=O)c3sccc32)CC1 | -18.9% (inactive)
27 | CC(=O)Nc1ccc(S(N)(=O)=O)cc1 | 1.81% [at 92.4 µM] (inactive)
28 | C=C[Si](OC(=C)C)(OC(=C)C)OC(=C)C | -2.55% [at 92.4 µM] (inactive)
29 | CCOc1ccc(C(=O)OCCN(CC)CC)cc1 | -16.9% (inactive)
30 | CC(=O)OCC(=O)[C@@]1(O)CC[C@H]2[C@@H]3CCC4=CC(=O)CC[C@]4(C)[C@H]3C(=O)C[C@@]21C | -5.51% (inactive)
31 | CCN(CC)CCNC(=O)c1cc(S(C)(=O)=O)ccc1OC | 2.95% (inactive)
32 | CC(=O)CC(C)C | 2.52% [at 92.4 µM] (inactive)
33 | CCO[Si](CCC1CCC2OC2C1)(OCC)OCC (stereo not given) | 1.38% [at 92.4 µM] (inactive)
34 | Cc1sccc1Br | -5.36% (inactive)
35 | CCN(Cc1ccncc1)C(=O)C(CO)c1ccccc1 (stereo not given) | 0.0804% (inactive)
36 | CCCCCCCCCCCCCC=O | 2% [at 8.39 µM] (inactive)
37 | CC1=CC(C)C(C=O)CC1 (stereo not given) | 6.58% [at 92.4 µM] (inactive)
38 | C1CN(CCOCCN2CCOCC2)CCO1 | 0.0351% [at 92.4 µM] (inactive)
39 | CS(=O)(=O)O | 3.28% [at 92.4 µM] (inactive)
40 | CCc1cccc2c(CCO)c[nH]c12 | -19.9% (inactive)
